Assay results published in PubChem BioAssay AID1159580 (chemical genetic matrix, 2015).
The campaign covered roughly 5,500 compounds. About 2,000 (36%) were called active. About 18% were inconclusive and are not listed. Rule as the data show it: active = normalized growth mostly below about 0.91 (no sharp cut-off); inconclusive = no clear call, values can overlap the other calls; inactive = mostly above about 0.92. The list shows a part of the results.

Test: chemical genetic growth profiling, strain panel (AID 1159580);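 also: tested at 20 µM; growth read once vehicle control cultures reached saturation at 30 °C; 1 = growth at the plate median or of vehicle wells; lower values mean less growth of the strain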
Settings: S. cerevisiae deletion strains, growth OD
[1] = locus YAR019C, strain CDC15, stronger effect = lower value
[2] = locus YBL105C, strain PKC1, stronger effect = lower value
[3] = locus YBR135W, strain CKS1, stronger effect = lower value
[4] = locus YBR136W, strain MEC1, stronger effect = lower value
[5] = locus YBR160W, strain CDC28, stronger effect = lower value
[6] = locus YDL017W, strain CDC7, stronger effect = lower value
[7] = locus YDL028C, strain MPS1, stronger effect = lower value
[8] = locus YDL101C, strain DUN1, stronger effect = lower value
[9] = locus YDL108W, strain KIN28, stronger effect = lower value
[10] = locus YDL132W, strain cdc53, stronger effect = lower value
[11] = locus YDL214C, strain PRR2, stronger effect = lower value
[12] = locus YDR052C, strain DBF4, stronger effect = lower value
[13] = locus YDR054C, strain cdc34, stronger effect = lower value
[14] = locus YDR226W, strain ADK1, stronger effect = lower value
[15] = locus YDR477W, strain SNF1, stronger effect = lower value
[16] = locus YER123W, strain YCK3, stronger effect = lower value
[17] = locus YER133W, strain GLC7, stronger effect = lower value
[18] = locus YFL009W, strain cdc4, stronger effect = lower value
[19] = locus YFL029C, strain CAK1, stronger effect = lower value
[20] = locus YFR003C, strain YPI1, stronger effect = lower value
[21] = locus YFR019W, strain FAB1, stronger effect = lower value
[22] = locus YFR028C, strain CDC14, stronger effect = lower value
[23] = locus YGR040W, strain KSS1, stronger effect = lower value
[24] = locus YGR052W, strain FMP48, stronger effect = lower value
[25] = locus YGR092W, strain DBF2, stronger effect = lower value
[26] = locus YHR030C, strain SLT2, stronger effect = lower value
[27] = locus YHR079C, strain IRE1, stronger effect = lower value
[28] = locus YHR082C, strain KSP1, stronger effect = lower value
[29] = locus YHR205W, strain SCH9, stronger effect = lower value
[30] = locus YIL147C, strain SLN1, stronger effect = lower value
[31] = locus YJL095W, strain BCK1, stronger effect = lower value
[32] = locus YJL128C, strain PBS2, stronger effect = lower value
[33] = locus YJL157C, strain FAR1, stronger effect = lower value
[34] = locus YJR016C, strain ILV3, stronger effect = lower value
[35] = locus YJR066W, strain TOR1 (second series), stronger effect = lower value
[36] = locus YJR066W, strain TOR1, stronger effect = lower value
[37] = locus YKL048C, strain ELM1, stronger effect = lower value
[38] = locus YKL067W, strain YNK1, stronger effect = lower value
[39] = locus YKL101W, strain HSL1, stronger effect = lower value
[40] = locus YKL193C, strain SDS22, stronger effect = lower value
[41] = locus YKL203C, strain TOR2, stronger effect = lower value
[42] = locus YLR113W, strain HOG1, stronger effect = lower value
[43] = locus YLR133W, strain CKI1, stronger effect = lower value
[44] = locus YLR403W, strain SFP1, stronger effect = lower value
[45] = locus YML070W, strain DAK1, stronger effect = lower value
[46] = locus YMR001C, strain CDC5, stronger effect = lower value
[47] = locus YMR205C, strain PFK2 (second series), stronger effect = lower value
[48] = locus YMR277W, strain FCP1, stronger effect = lower value
[49] = locus YNL006W, strain LST8, stronger effect = lower value
[50] = locus YNL020C, strain ARK1, stronger effect = lower value
[51] = locus YNL161W, strain CBK1, stronger effect = lower value
[52] = locus YNL183C, strain NPR1, stronger effect = lower value
[53] = locus YNL207W, strain RIO2, stronger effect = lower value
[54] = locus YNL222W, strain SSU72, stronger effect = lower value
[55] = locus YNL307C, strain MCK1 (second series), stronger effect = lower value
[56] = locus YOL078W, strain AVO1, stronger effect = lower value
[57] = locus YOL136C, strain PFK27, stronger effect = lower value
[58] = locus YOR061W, strain CKA2, stronger effect = lower value
[59] = locus YOR119C, strain RIO1, stronger effect = lower value
[60] = locus YOR231W, strain MKK1, stronger effect = lower value
[61] = locus YOR329C, strain SCD5, stronger effect = lower value
[62] = locus YPL031C, strain PHO85, stronger effect = lower value
[63] = locus YPL153C, strain RAD53, stronger effect = lower value
[64] = locus YPL204W, strain HRR25, stronger effect = lower value
[65] = locus YPL209C, strain IPL1, stronger effect = lower value
[66] = locus YPL256C, strain CLN2, stronger effect = lower value
[67] = locus YPR025C, strain CCL1, stronger effect = lower value
[68] = locus YPR106W, strain ISR1, stronger effect = lower value
[69] = locus YPR111W, strain DBF20, stronger effect = lower value
[70] = strain NNK1, stronger effect = lower value
[71] = strain TSCII, stronger effect = lower value

Measured: normalized growth

NNC(=O)c1csc(Cc2c(Cl)sc3ccc(Cl)cc23)n1
inactive: [1] 0.979 | [2] 0.983 | [3] 1 | [4] 0.993 | [5] 0.996 | [6] 0.985 | [7] 0.996 | [8] 0.985 | [9] 1 | [10] 0.975 | [11] 1.02 | [12] 0.986 | [13] 0.968 | [14] 0.996 | [15] 0.979 | [16] 1.01 | [17] 0.979 | [18] 0.991 | [19] 0.971 | [20] 0.994 | [21] 0.992 | [22] 0.994 | [23] 0.988 | [24] 1.11 | [25] 0.969 | [26] 1 | [27] 0.977 | [28] 1.04 | [29] 1.01 | [30] 0.99 | [31] 0.994 | [32] 0.998 | [33] 0.994 | [34] 0.981 | [35] 0.983 | [36] 1.05 | [37] 1 | [38] 1 | [39] 1.02 | [40] 0.983 | [41] 1.04 | [42] 1.07 | [43] 1 | [44] 0.978 | [45] 1.01 | [46] 0.989 | [47] 1.01 | [48] 0.981 | [49] 0.998 | [50] 0.999 | [51] 0.983 | [52] 1.03 | [53] 0.983 | [54] 0.986 | [55] 1.01 | [56] 0.976 | [57] 1 | [58] 1.01 | [59] 1.07 | [60] 0.986 | [61] 0.99 | [62] 0.984 | [63] 0.974 | [64] 0.971 | [65] 0.984 | [66] 1.03 | [67] 0.995 | [68] 0.998 | [69] 0.992 | [70] 0.984 | [71] 0.982

COc1ccc(C(=O)NCc2csc3ccc(Cl)cc23)cc1OC
inactive: [1] 0.971 | [2] 0.97 | [3] 0.985 | [4] 0.975 | [5] 0.975 | [6] 0.982 | [7] 0.986 | [8] 0.973 | [9] 0.981 | [10] 0.979 | [11] 0.986 | [12] 0.971 | [13] 0.955 | [14] 0.975 | [15] 0.982 | [16] 0.977 | [17] 0.978 | [18] 0.97 | [19] 0.974 | [20] 0.977 | [21] 1 | [22] 0.977 | [23] 0.994 | [24] 1.05 | [25] 0.981 | [26] 1.03 | [27] 1.01 | [28] 1.05 | [29] 0.972 | [30] 0.975 | [31] 1.05 | [32] 0.92 | [33] 0.988 | [34] 0.975 | [35] 1.01 | [36] 1.07 | [37] 0.98 | [38] 0.987 | [39] 0.994 | [40] 0.977 | [41] 1.05 | [42] 0.92 | [43] 0.976 | [44] 0.994 | [45] 0.983 | [46] 0.979 | [47] 0.986 | [48] 0.973 | [49] 0.983 | [50] 0.985 | [51] 0.975 | [52] 0.999 | [53] 0.962 | [54] 0.972 | [55] 0.972 | [56] 0.977 | [57] 0.98 | [58] 1 | [59] 1.05 | [60] 0.983 | [61] 0.975 | [62] 0.994 | [63] 0.995 | [64] 0.974 | [65] 0.972 | [66] 0.947 | [67] 0.976 | [68] 0.966 | [69] 0.954 | [70] 0.97 | [71] 0.984

CNC(=O)n1nc(C)c(Cc2csc3ccc(Cl)cc23)c1C
inactive: [1] 0.995 | [2] 0.998 | [3] 0.984 | [4] 0.997 | [5] 0.991 | [6] 0.994 | [7] 0.997 | [8] 1.01 | [9] 0.993 | [10] 1 | [11] 0.943 | [12] 1 | [13] 0.99 | [14] 0.99 | [15] 0.976 | [16] 0.906 | [17] 0.959 | [18] 0.999 | [19] 0.993 | [20] 0.993 | [21] 0.928 | [22] 0.978 | [23] 0.95 | [24] 0.989 | [25] 0.949 | [26] 0.935 | [27] 0.893 | [28] 0.936 | [29] 0.921 | [30] 0.993 | [31] 0.94 | [32] 0.934 | [33] 0.961 | [34] 0.994 | [35] 0.931 | [36] 1.02 | [37] 0.983 | [38] 0.91 | [39] 0.951 | [40] 0.991 | [41] 0.996 | [42] 0.902 | [43] 0.937 | [44] 0.942 | [45] 0.917 | [46] 0.988 | [47] 0.933 | [48] 0.988 | [49] 0.988 | [50] 0.934 | [51] 0.993 | [52] 0.896 | [53] 0.993 | [54] 0.992 | [55] 0.925 | [56] 0.991 | [57] 0.926 | [58] 0.957 | [59] 1.03 | [60] 0.894 | [61] 0.997 | [62] 0.966 | [63] 0.936 | [64] 0.926 | [65] 0.993 | [67] 0.998 | [68] 0.999 | [69] 0.979 | [70] 0.991 | [71] 0.989
active: [66] 0.855
